From the supplement of paper PMC9262897, “Low-cost anti-mycobacterial drug discovery using engineered E. coli” (Nature Communications, 2022)
Where a name gives a salt, the structure may show the parent alone. ± gives the standard deviation of the averaged measurements.

The molecules below were run on E. coli TESEC Mtb Alr (assay: growth (OD600 after 10 h); higher = more growth (less inhibition)). Conditions: arabinose 100 nM; compound 0.1 mM; raw OD600 reference: median of DMSO wells 0.413, cell-free background 0.052.
Experimental: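 TESEC Mtb Alr E. coli (ΔaraC ΔtolC ΔentC Δalr ΔdadX, arabinose-inducible Mtb Alr) or the Alr+ wild-type control strain, grown in defined M9-fructose medium without D-alanine in 96-well plates with Prestwick library compounds at 0.1 mM and 1% DMSO. Low Alr induction is 0.1 µM arabinose and high induction is 10 mM arabinose.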

| SMILES | growth |
| --- | --- |
| CN1CCc2c(c3ccccc3n2Cc2ccccc2)C1 [Mebhydroline 1,5-naphtalenedisulfonate] | 0.404 ± 0.0065 |
| C[C@@H](O[C@H]1OCCN(Cc2n[nH]c(=O)[nH]2)[C@H]1c1ccc(F)cc1)c1cc(C(F)(F)F)cc(C(F)(F)F)c1 [Aprepitant] | 0.442 ± 0.012 |
| COc1cccc(N(C)C(=S)Oc2ccc3c(c2)CCCC3)n1 [Liranaftate] | 0.407 ± 0.038 |
| Oc1c(Cl)cc(Cl)c(Cl)c1Cc1c(O)c(Cl)cc(Cl)c1Cl [Hexachlorophene] | 0.063 ± 0.0035 |
| CC1(C)S[C@@H]2[C@H](NC(=O)[C@H](N)c3ccccc3)C(=O)N2[C@H]1C(=O)O [Ampicillin trihydrate] | 0.4271 ± 0.0036 |
| CCC(=O)O[C@]1(C(=O)SCF)[C@H](C)C[C@H]2[C@@H]3C[C@H](F)C4=CC(=O)C=C[C@]4(C)[C@@]3(F)[C@@H](O)C[C@@]21C [Fluticasone propionate] | 0.453 ± 0.01 |
| CCCC(=O)Nc1ccc(OCC(O)CNC(C)C)c(C(C)=O)c1 (configuration not stated) [Acebutolol hydrochloride] | 0.411 ± 0.0058 |
| CC(C)(C)NC[C@H](O)COc1cccc2c1CCCC2=O [(-) -Levobunolol hydrochloride] | 0.403 ± 0.013 |
| COC(=O)CCc1ccc(OCC(O)CNC(C)C)cc1 (configuration not stated) [Esmolol hydrochloride] | 0.405 ± 0.015 |
| O=c1[nH]cnc2c1ncn2[C@H]1CC[C@@H](CO)O1 [Didanosine] | 0.425 ± 0.0085 |
| C[C@@H]1CCC[C@H](C)N1NC(=O)c1ccc(Cl)c(S(N)(=O)=O)c1 [Clopamide] | 0.419 ± 0.011 |
| CCCc1nn(C)c2c(=O)[nH]c(-c3cc(S(=O)(=O)N4CCN(C)CC4)ccc3OCC)nc12 [Sildenafil] | 0.406 ± 0.0068 |
| O=C1[C@H]2CCCC[C@H]2C(=O)N1CCCCN1CCN(c2nsc3ccccc23)CC1 [Perospirone] | 0.419 ± 0.0096 |
| CN1CCCC(CC2c3ccccc3Sc3ccccc32)C1 (configuration not stated) [Metixene hydrochloride] | 0.401 ± 0.0069 |
| C[C@H]1O[C@H](O[C@H]2[C@H](O)[C@@H](O)[C@@H](O[C@@H]([C@H](O)[C@@H](O)C=O)[C@H](O)CO)O[C@@H]2CO)[C@H](O)[C@@H](O)[C@@H]1N[C@H]1C=C(CO)[C@@H](O)[C@H](O)[C@H]1O [Acarbose] | 0.396 ± 0.013 |
| O=C(Oc1cccc2cccnc12)c1ccccc1 [Benzoxiquine] | 0.368 ± 0.016 |

| SMILES | growth |
| --- | --- |
| O=P(O)(O)C(O)(Cn1ccnc1)P(=O)(O)O [Zoledronic acid hydrate] | 0.421 ± 0.011 |
| Clc1ccc(COC(Cn2ccnc2)c2ccc(Cl)cc2Cl)c(Cl)c1 (configuration not stated) [Miconazole] | 0.051 ± 0.0039 |
| CC[N+](CC)(CC)CCC(O)(c1ccccc1)C1CCCCC1 (configuration not stated) [Tridihexethyl chloride] | 0.417 ± 0.0044 |
| COc1ccc(-c2ccc3cc(C(=O)O)ccc3c2)cc1C12CC3CC(CC(C3)C1)C2 [Adapalene] | 0.435 ± 0.014 |
| CC1=Nc2ccc(Cl)cc2S(=O)(=O)N1 [Diazoxide] | 0.4111 ± 0.0032 |
| COCCCOc1ccnc(C[S+]([O-])c2nc3ccccc3[nH]2)c1C (configuration not stated) [Rabeprazole Sodium salt] | 0.357 ± 0.011 |
| O=C(O)c1cc(/N=N/c2ccc(S(=O)(=O)Nc3ccccn3)cc2)ccc1O [Sulfasalazine] | 0.431 ± 0.0053 |
| Cc1c(O)c(=O)n(-c2ccccc2)n1C [Antipyrine, 4-hydroxy] | 0.405 ± 0.0081 |
| C[C@]12C[C@H](O)[C@H]3[C@@H](CCC4=CC(=O)CC[C@@]43C)[C@@H]1CC[C@@H]2C(=O)CO [Corticosterone] | 0.402 ± 0.017 |
| CC(CN(C)C)CN1c2ccccc2Sc2ccccc21 (configuration not stated) [Trimeprazine tartrate] | 0.392 ± 0.0092 |
| C[C@@H]1C[C@H]2[C@@H]3C[C@H](F)C4=CC(=O)C=C[C@]4(C)[C@@]3(F)[C@@H](O)C[C@]2(C)[C@@]1(O)C(=O)COC(=O)C(C)(C)C [Flumethasone pivalate] | 0.43 ± 0.025 |
| COc1cc(C)c(/C=C/C(C)=C/C=C/C(C)=C/C(=O)O)c(C)c1C [Acitretin] | 0.369 ± 0.0094 |
| CC(=O)OCC1=C(C(=O)O)N2C(=O)[C@@H](NC(=O)Cc3cccs3)[C@H]2SC1 [Cephalothin sodium salt] | 0.332 ± 0.027 |
| CC(C)NCC(O)c1ccc(O)c(O)c1 (single isomer, unassigned; (+)) [(+)-Isoproterenol (+)-bitartrate salt] | 0.412 ± 0.013 |
| CCC1(c2ccccc2)C(=O)NCNC1=O [Primidone] | 0.408 ± 0.015 |
| CC(C)(C)C(=O)OCOC(=O)[C@@H]1N2C(=O)[C@@H](/N=C/N3CCCCCC3)[C@H]2SC1(C)C [Pivmecillinam hydrochloride] | 0.4196 ± 0.0028 |
